{
  "source": "PubChem BioAssay (Tox21)",
  "note": "Results filed as inconclusive are left out. Where a call stands in place of a potency, no number is given. Calls of active or inactive are those of the source. Calls come from the whole dose curve; as a rule, active = well fitted curve in the direction sought with a large enough effect in the repeat runs; inconclusive = weak or mixed curves; inactive = no such curve, though single readings can be large; an effect the other way counts as inactive or inconclusive. Positions of bridges follow the written chain, without caps; N, C: chain ends. Non-standard residues stand in square brackets, D forms with d. Residues, ends and D or L forms follow the SMILES beside them. *: point of attachment. X2 = CC[C@H](C)CCCCC(=O)*; Orn = NCCC[C@H](N)C(=O)O; Dab = NCC[C@H](N)C(=O)O; Mpa = O=C(O)CCS",
  "data": [
    {"system": "not listed separately", "assay": "qHTS assay to identify small molecule antagonists of the estrogen receptor alpha (ER-alpha) signaling pathway using the BG1 cell line - cell viability counter screen (AID 743081);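 note: compound given together with 17beta-estradiol as the ER stimulus; nearly all actives have a fitted effect of over 45% in size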; note: potency is the fitted concentration of half-maximal effect", "details": "BG1Luc4E2 viability, CellTiter-Fluor, 22 h; series mostly up to 70.3 µM", "values": [
      {"smiles": "O=C(O)c1cccc(/C=C2/C[C@@H]3[C@@H](/C=C/[C@@H](O)C4CCCCC4)[C@H](O)C[C@@H]3O2)c1", "Potency": "inactive"},
      {"smiles": "CC1(C)S[C@@H]2[C@H](NC(=O)[C@H](N)c3ccccc3)C(=O)N2[C@H]1C(=O)OCOC(=O)[C@@H]1N2C(=O)C[C@H]2S(=O)(=O)C1(C)C", "Potency": "inactive"},
      {"smiles": "NCCC(=O)[N-][C@@H](Cc1cnc[nH]1)C(=O)O.[Zn]", "Potency": "inactive"},
      {"smiles": "C#CCOc1ccc2c(C)cc(=O)oc2c1", "Potency": "inactive"},
      {"smiles": "OC[C@H]1O[C@@H](n2cnc3c2NC=NC[C@H]3O)C[C@@H]1O", "Potency": "inactive"},
      {"smiles": "O=P(O)(O)OC(CO)CO", "Potency": "inactive"},
      {"smiles": "CCCCCCCCCCCCCCCC(=O)O[C@@H]1[C@@H](O)[C@@H](O)[C@@H]([C@H](NC(=O)[C@@H]2C[C@@H](CCC)CN2C)[C@H](C)Cl)O[C@@H]1SC", "Potency": "inactive"},
      {"smiles": "CC(=O)O[C@H]1C[C@@]2(C)[C@@H](C[C@@H](O)[C@H]3[C@@]4(C)CC[C@@H](O)[C@@H](C)[C@@H]4CC[C@@]32C)/C1=C(\\CCC=C(C)C)C(=O)O", "Potency": "inactive"},
      {"smiles": "C[C@H](CSC(=O)c1ccccc1)C(=O)N1C[C@@H](Sc2ccccc2)C[C@H]1C(=O)O", "Potency": "inactive"},
      {"smiles": "O=S(O)CNc1ccc(S(=O)(=O)c2ccc(NCS(=O)O)cc2)cc1", "Potency": "inactive"},
      {"smiles": "CC(=O)O[C@H]1C[C@@H]2CC[C@@H]3[C@H](CC[C@@]4(C)[C@H]3C[C@H](N3CC[N+](C)(C)CC3)[C@@H]4OC(C)=O)[C@@]2(C)C[C@@H]1N1CC[N+](C)(C)CC1", "Potency": "inactive"},
      {"smiles": "O=C1O[C@H]2[C@H](O)[C@@H]1OC(O)[C@H]2O", "note": "(some centres undefined)", "Potency": "inactive"},
      {"smiles": "CC(=O)Nc1ccc(NC(=S)NC(=O)c2ccc(C(C)(C)C)cc2)cc1", "Potency": "inactive"},
      {"smiles": "CCSc1ccc2c(c1)N(CCCN1CCN(C)CC1)c1ccccc1S2", "Potency": "inactive"},
      {"smiles": "CC[C@H]1OC(=O)[C@H](C)[C@@H](O[C@H]2C[C@@](C)(OC)[C@@H](O)[C@H](C)O2)[C@H](C)[C@@H](O[C@@H]2O[C@H](C)C[C@H](N(C)C)[C@H]2O)[C@](C)(O)C[C@@H](C)[C@@H]2N[C@@H](COCCOC)O[C@@H]([C@H]2C)[C@]1(C)O", "Potency": "inactive"},
      {"smiles": "Cn1c(=O)c2c(ncn2CCOC(=O)C(C)(C)Oc2ccc(Cl)cc2)n(C)c1=O", "Potency": "inactive"},
      {"smiles": "O=C(O)c1ccc(OCCn2ccnc2)cc1", "Potency": "inactive"},
      {"smiles": "CC1=C(/C=C/C(C)=C/C=C/C(C)=C/C=C/C=C(C)/C=C/C=C(C)/C=C/C2=C(C)C[C@@H](O)CC2(C)C)C(C)(C)C[C@H](O)C1", "Potency": "inactive"},
      {"smiles": "CO[C@@H]1[C@@H](O[C@@H]2O[C@H](C)[C@@H](O[C@H]3C[C@@](C)(O)[C@@H](OC(=O)CC(C)C)[C@H](C)O3)[C@H](N(C)C)[C@H]2O)[C@@H](CC=O)C[C@@H](C)[C@@H](O)/C=C/C=C/C[C@@H](C)OC(=O)C[C@H]1O", "Potency": "inactive"},
      {"smiles": "CCN(CC)CCOc1ccc2nc(N(C)C)sc2c1", "Potency": "inactive"},
      {"smiles": "COCC1=C(C(=O)OC(C)OC(=O)OC(C)C)N2C(=O)[C@@H](NC(=O)/C(=N\\OC)c3csc(N)n3)[C@H]2SC1", "note": "(some centres undefined)", "Potency": "inactive"},
      {"smiles": "Cc1cccc(C)c1Nc1ncccc1C(=O)O", "Potency": "inactive"},
      {"smiles": "CCC(=O)O[C@]1(C(=O)CCl)[C@@H](C)C[C@H]2[C@@H]3C[C@H](F)C4=CC(=O)C=C[C@]4(C)[C@@]3(F)[C@@H](O)C[C@@]21C", "Potency": "inactive"},
      {"smiles": "O=C1C(=O)c2ncccc2-c2cccnc21", "Potency": "inactive"},
      {"smiles": "CC[C@H](C)CCCCC(=O)N[C@@H](CCN)C(=O)N[C@H](C(=O)N[C@@H](CCN)C(=O)N[C@H]1CCNC(=O)[C@H]([C@@H](C)O)NC(=O)[C@H](CCN)NC(=O)[C@H](CCN)NC(=O)[C@H](CC(C)C)NC(=O)[C@@H](CC(C)C)NC(=O)[C@H](CCN)NC1=O)[C@@H](C)O", "note": "(X2-[Dab]T[Dab][Dab][Dab][dL]L[Dab][Dab]T; lactam 4-C)", "Potency": "inactive"},
      {"smiles": "O=C(NCCNCC(O)COc1ccc(O)cc1)N1CCOCC1", "note": "(centres undefined)", "Potency": "inactive"},
      {"smiles": "CCOc1ccc(C[C@H]2NC(=O)CCSSC[C@@H](C(=O)N3CCC[C@H]3C(=O)N[C@@H](CCCN)C(=O)NCC(N)=O)NC(=O)[C@H](CC(N)=O)NC(=O)[C@H]([C@@H](C)O)NC(=O)[C@H]([C@@H](C)CC)NC2=O)cc1", "note": "([Mpa][dY](Et)ITNCP[Orn]G-NH2; disulfide 1-6)", "Potency": "inactive"},
      {"smiles": "CC(C)CN(C[C@@H](O)[C@H](Cc1ccccc1)NC(=O)O[C@H]1CO[C@H]2OCC[C@H]21)S(=O)(=O)c1ccc(N)cc1", "Potency": "inactive"},
      {"smiles": "CCCCCCCCCCCCCCCCCC(=O)OCC(C)O", "note": "(centres undefined)", "Potency": "21.1 µM (active)"},
      {"smiles": "CC(NNC(=O)c1ccccc1)c1ccccc1", "note": "(centres undefined)", "Potency": "inactive"},
      {"smiles": "CN(C(=O)CO)c1c(I)c(C(=O)NCC(O)CO)c(I)c(C(=O)NCC(O)CO)c1I", "note": "(centres undefined)", "Potency": "inactive"},
      {"smiles": "CC(C(=O)O)c1ccc(N2Cc3ccccc3C2=O)cc1", "note": "(centres undefined)", "Potency": "inactive"}
    ]},
    {"target": "Aromatase (Homo sapiens) (UniProt P11511)", "sequence (P11511 whole entry, looked up)": "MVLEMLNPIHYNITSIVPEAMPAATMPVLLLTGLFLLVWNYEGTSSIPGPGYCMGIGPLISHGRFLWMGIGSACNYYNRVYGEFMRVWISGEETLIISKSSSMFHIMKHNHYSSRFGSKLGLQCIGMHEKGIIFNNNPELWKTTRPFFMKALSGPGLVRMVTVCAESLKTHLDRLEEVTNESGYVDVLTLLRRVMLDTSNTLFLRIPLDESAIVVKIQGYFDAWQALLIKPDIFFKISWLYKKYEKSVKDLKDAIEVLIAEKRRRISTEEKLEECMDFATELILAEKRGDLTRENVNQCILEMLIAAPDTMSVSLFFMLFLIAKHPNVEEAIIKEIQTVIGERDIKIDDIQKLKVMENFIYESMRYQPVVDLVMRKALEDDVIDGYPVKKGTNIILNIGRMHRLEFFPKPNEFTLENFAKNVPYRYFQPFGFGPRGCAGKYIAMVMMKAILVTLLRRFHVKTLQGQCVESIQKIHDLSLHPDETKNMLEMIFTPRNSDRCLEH", "assay": "qHTS assay to identify aromatase inhibitors (AID 743083); note: nearly all actives have a fitted effect of over 55% in size", "details": "MCF-7 aro ERE, testosterone-driven ERE luciferase, 24 h; series mostly up to 70.3 µM", "values": [
      {"smiles": "O=C(O)c1cccc(/C=C2/C[C@@H]3[C@@H](/C=C/[C@@H](O)C4CCCCC4)[C@H](O)C[C@@H]3O2)c1", "Potency": "inactive"},
      {"smiles": "CC1(C)S[C@@H]2[C@H](NC(=O)[C@H](N)c3ccccc3)C(=O)N2[C@H]1C(=O)OCOC(=O)[C@@H]1N2C(=O)C[C@H]2S(=O)(=O)C1(C)C", "Potency": "inactive"}
    ]}
  ]
}
